GalR3 antag = blocks the human galanin receptor 3 | 360,000 compounds, 0.44% hits | inhibition, % at 3 µM | HEK293 GalR3-CNG cAMP membrane potential fluorescence; galR3 body fused to GalR1 C-terminus;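 active = inhibition above the screen-wide average plus 3 SD, cut at about 13% in these data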;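 also: forskolin and galanin both at EC90 stimulate the cells; cAMP rise reported by CNG channel membrane potential dye signal; 0% = forskolin plus galanin with DMSO and 100% = forskolin alone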
SRC3 inh = human NCOA3 inhibition; Q9Y6Q9; HEK293 GAL4-SRC3 luciferase reporter, luminescence; inhibition, % at 3.6 µM; 360,000 compounds, 0.17% hits; AID 588352;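 active = inhibition above a per-campaign cutoff, the mean of all compounds plus 3 SD, cut at about 60% in these data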;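 also: 0% = DMSO-treated cells and 100% = gossypol-treated cells at 36 µM; higher means less SRC3-driven luciferase light from the GAL4 reporter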
NR5A2 inv ag = inverse agonists of human LRH-1 (NR5A2) | O00482 | inhibition, % at 3.6 µM | HEK293T StAR-luciferase reporter, LRH-1 transfected, 24 h | 360,000 compounds, 0.13% hits;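 active = inhibition above the mean inhibition of all tested compounds plus 3 SD, cut at about 73% in these data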;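 also: 0% = DMSO wells and 100% = reporter-only cells lacking LRH-1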
SRC2 inh = human SRC2 (NCOA2) inhibition | Q15596 | HEK293 GAL4-SRC2 luciferase reporter, luminescence | inhibition, % at 9 µM | 370,000 compounds, 0.17% hits;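 active = inhibition above the mean inhibition of all tested compounds plus 3 SD, set per campaign, cut at about 52% in these data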;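 also: 0% = DMSO treated cells and 100% = cells given Gossypol at 36 µM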
Target sequence (Q15596 whole entry, looked up, the tested form may be a part): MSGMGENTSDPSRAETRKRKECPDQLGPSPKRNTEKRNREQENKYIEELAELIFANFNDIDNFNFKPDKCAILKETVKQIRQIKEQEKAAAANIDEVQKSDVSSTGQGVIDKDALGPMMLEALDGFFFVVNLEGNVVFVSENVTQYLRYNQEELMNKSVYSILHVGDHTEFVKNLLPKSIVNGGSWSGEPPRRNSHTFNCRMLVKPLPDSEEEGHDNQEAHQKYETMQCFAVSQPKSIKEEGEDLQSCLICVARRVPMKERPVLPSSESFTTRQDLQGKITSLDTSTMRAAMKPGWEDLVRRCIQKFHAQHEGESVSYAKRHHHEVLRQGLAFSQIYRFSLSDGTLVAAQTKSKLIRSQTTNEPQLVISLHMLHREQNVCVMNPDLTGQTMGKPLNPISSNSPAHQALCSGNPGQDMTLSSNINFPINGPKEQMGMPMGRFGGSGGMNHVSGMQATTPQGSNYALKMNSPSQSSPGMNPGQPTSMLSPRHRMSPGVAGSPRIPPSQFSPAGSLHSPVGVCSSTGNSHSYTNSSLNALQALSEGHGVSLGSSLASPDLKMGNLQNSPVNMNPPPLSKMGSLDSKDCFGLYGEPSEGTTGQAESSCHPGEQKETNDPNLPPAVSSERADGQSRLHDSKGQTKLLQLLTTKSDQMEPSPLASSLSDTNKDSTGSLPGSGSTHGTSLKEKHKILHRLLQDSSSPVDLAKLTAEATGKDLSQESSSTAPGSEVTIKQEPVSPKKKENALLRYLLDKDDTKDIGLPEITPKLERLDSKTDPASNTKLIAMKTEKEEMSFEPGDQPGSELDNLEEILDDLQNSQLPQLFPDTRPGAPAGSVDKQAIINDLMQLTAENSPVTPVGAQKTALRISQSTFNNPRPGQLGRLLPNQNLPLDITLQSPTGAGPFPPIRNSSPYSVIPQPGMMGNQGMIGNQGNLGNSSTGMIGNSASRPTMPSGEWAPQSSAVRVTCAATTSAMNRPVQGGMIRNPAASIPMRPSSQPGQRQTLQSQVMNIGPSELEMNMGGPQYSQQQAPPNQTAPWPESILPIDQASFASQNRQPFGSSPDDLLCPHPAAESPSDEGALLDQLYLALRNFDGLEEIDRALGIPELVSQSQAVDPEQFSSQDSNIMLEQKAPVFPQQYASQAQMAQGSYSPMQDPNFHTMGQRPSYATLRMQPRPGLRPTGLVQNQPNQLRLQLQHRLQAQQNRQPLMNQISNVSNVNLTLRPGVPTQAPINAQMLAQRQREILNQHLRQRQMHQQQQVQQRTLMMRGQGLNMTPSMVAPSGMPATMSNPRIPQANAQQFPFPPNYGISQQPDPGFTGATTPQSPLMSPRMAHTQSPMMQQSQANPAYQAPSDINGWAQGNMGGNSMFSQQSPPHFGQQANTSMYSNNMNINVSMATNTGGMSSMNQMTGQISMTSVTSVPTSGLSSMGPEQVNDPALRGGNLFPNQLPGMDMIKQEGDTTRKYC
NR2F2 inh = inhibitors of human COUP-TFII (NR2F2) | 370,000 compounds, 0.7% hits | HEK293T NGFI-A luciferase reporter, luminescence | inhibition, % at 8.6 µM | AID 686940;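 active = inhibition above a per-plate cutoff, mean inhibition of test wells between control levels plus 3 SD, cut at about 38% in these data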;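 also: cells cotransfected with COUP-TFII expression vector driving the NGFI-A reporter; 0% = median of COUP-TF2 test wells and 100% = reporter-only cells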
NCOA1 inh = human NCOA1 inhibition. Q15788. HEK293 GAL4-SRC1 luciferase reporter, luminescence. inhibition, % at 3.6 µM. 360,000 compounds, 0.12% hits. AID 588354;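 active = inhibition above the campaign mean plus 3 SD, with each screening campaign given its own cutoff, cut at about 60% in these data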;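 also: 0% = DMSO treated cells and 100% = gossypol at 36 µM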
The depositor's hits bear a star; nt = no result given. An excerpt weighted towards active compounds, which were near 1.1% of everything screened.

SMILES | GalR3 antag | SRC3 inh | NR5A2 inv ag | SRC2 inh | NR2F2 inh | NCOA1 inh
COc1ccc(C(=O)N=c2sccn2C)cc1 | -6.7 | -40.4 | -61.7 | -32.9 | -15.4 | -49.5
CCCn1c(SCC(=O)c2ccc(OC)c(OC)c2)nc2c1c(=O)n(C)c(=O)n2C | -2.5 | 3.9 | 2.5 | -7.0 | -6.0 | 19.7
O=C(CSc1nnc(Cc2ccc(Cl)cc2)o1)Nc1ccccc1 | -8.9 | 25.6 | -0.4 | -17.8 | -16.6 | -1.8
CCN(CC)c1ccc2cc(NC(=O)CCC(=O)O)c(=O)oc2c1 | -3.6 | 57.3 | 64.2 | 84.7* | 82.7* | 60.5
CC(=O)N1CCc2cc(S(=O)(=O)CCC(=O)N3CCC(C)CC3)ccc21 | -4.0 | -11.5 | 8.3 | -6.9 | -13.2 | 4.4
N#CC(c1cccc(Cl)c1)c1ccc2c(C(F)(F)F)cc(C(F)(F)F)nc2n1 (stereo not drawn) | -2.5 | 41.4 | 99.0* | 28.1 | -2.7 | 22.1
CCc1ccccc1NC(=O)Cn1cccc1C1=NC(c2ccccc2)CO1 (stereo not drawn) | -5.4 | -3.0 | 2.8 | 0.1 | 19.8 | -28.3
O=C1C(Nc2ccc(O)cc2)=C/C(=N/S(=O)(=O)c2cccs2)c2ccccc21 | -9.5 | 90.2* | 86.2* | 71.0* | 78.2* | 88.5*
CSCCC(Nc1ncnc2ccc(Br)cc12)C(=O)O (stereo not drawn) | -1.2 | -0.3 | 17.4 | 13.4 | 19.0 | 2.1
O=S(=O)(c1cccs1)N1CCN(CC(O)COc2cc(Cl)ccc2Cl)CC1 (stereo not drawn) | 68.5* | 22.4 | 16.8 | 18.5 | 4.5 | 10.8
Cn1c(=O)c2cc(NC(=O)CCc3ccc(O)cc3)ccc2n1Cc1cccc(C(F)(F)F)c1 | -6.2 | 58.6 | 73.7* | -3.5 | 9.0 | 44.0
COc1ccc(-c2nnn(CC(=O)N(Cc3ccccc3Cl)C(C(=O)NCC3CCCO3)c3ccco3)n2)cc1OC (stereo not drawn) | 9.3 | 10.5 | -13.9 | 95.3* | 6.6 | -10.8
CC(C)Oc1ccccc1C1Nc2ccccc2C(=O)N1c1ccc2c(c1)OCCO2 (stereo not drawn) | 1.2 | -108.8 | -161.2 | -33.1 | -28.5 | -74.7
CCC(C)N(CC(=O)Nc1cccc(C)c1C)C(=O)CCl (stereo not drawn) | nt | 61.9* | 42.4 | nt | nt | 61.6*
C/C(=N\Nc1ccc2nncn2n1)c1ccco1 | -5.3 | 12.7 | -23.9 | 12.2 | -3.8 | -12.3
CC(C(=O)Nc1cccnc1)c1ccc([N+](=O)[O-])cc1 (stereo not drawn) | -2.4 | 5.1 | 22.4 | -5.3 | -5.1 | -9.4
O=C(CCN1C(=O)C2C3C=CC(C3)C2C1=O)N1CCN(c2ccccn2)CC1 (stereo not drawn) | -2.6 | 13.7 | -1.0 | -13.0 | -3.0 | 8.2
O=C(NCC1CCN(Cc2ccccc2F)CC1)C1CCCN(c2ncnc3c2nc2n3CCCCC2)C1 (stereo not drawn) | 14.8* | -13.7 | -4.2 | -5.2 | 16.1 | -13.2
COc1cccc(N(CC(=O)NC2CCCCC2)C(=O)CCC(=O)Nc2nc(C)cs2)c1 | -5.4 | -5.4 | 4.0 | -5.3 | -7.3 | -3.3
CN(C)c1ccc(/C=C/c2ccc3ccccc3n2)cc1 | nt | 63.9* | 62.6 | nt | nt | 62.4*
CC(c1ccc(F)cc1)n1c(-c2ccc3ccccc3n2)n[nH]c1=S (stereo not drawn) | -0.6 | -6.9 | -11.2 | 0.4 | -15.1 | -5.8
COc1ccc2[nH]c3c(N4CCc5ccccc5C4)ncnc3c2c1 | -3.0 | 0.7 | -15.3 | -47.6 | 19.5 | -54.6
Cc1ccc(N(C(=O)CCl)C(C(=O)NC2CCCCC2)c2cccnc2)cc1C (stereo not drawn) | 2.8 | nt | nt | 62.9* | 21.1 | nt
CCOC(=O)C(C(C)=O)c1c(Br)c(O)c(O)c2c(C(=O)c3ccc(C)cc3)coc12 (stereo not drawn) | -3.6 | 80.0* | 67.1 | -1.1 | 31.1 | 58.7
C[N+]1(CC2COC3(CCCCC3)O2)CCCC1 (stereo not drawn) | 3.8 | 8.8 | 0.7 | 96.9* | -12.6 | -1.5
SMILES | GalR3 antag | SRC3 inh | NR5A2 inv ag | SRC2 inh | NR2F2 inh | NCOA1 inh
C/C(=N\Nc1ccc2nncn2n1)c1ccccn1 | -2.2 | 75.6* | 17.2 | 19.2 | -20.6 | 73.3*
COc1ccc(S(=O)(=O)Nc2c(C(=O)O)[nH]c3ccccc23)cc1 | -6.4 | 1.8 | 7.9 | -16.0 | -7.0 | -11.4
CC(C)(C)c1ccc(C(=O)CCC(=O)OCC(=O)NCCc2ccc(S(N)(=O)=O)cc2)cc1 | -7.0 | -1.6 | 26.2 | 54.0* | 29.5 | -2.7
CCOC(=O)c1sc2ncnc(N3CCN(CC)CC3)c2c1C | -1.5 | 14.2 | -4.2 | -15.2 | -2.8 | 1.2
CCCc1cc(-c2[nH]ncc2-c2ccc3c(c2)OCCCO3)c(O)cc1OC | -3.2 | nt | nt | -32.4 | -5.8 | nt
CC1CCN(S(=O)(=O)c2cccc(C(=O)N(Cc3ccccc3)c3ccccn3)c2)CC1 | -10.8 | 12.0 | 11.8 | 7.0 | 12.9 | -2.6

Bioassay records deposited in PubChem by The Scripps Research Institute Molecular Screening Center.
